# Shown are actives, neighbours in structure and some others; about 11% of the full set was active somewhere.
# Sm TGR inh – qHTS Assay for the Inhibitors of Schistosoma Mansoni Peroxiredoxins. Potency, µM (doses to about 114 µM), for inactives: at the top dose activity change, negative = inhibition, most hits filed as inhibitors. actives 3% (n = 360,000). Schistosoma mansoni thioredoxin glutathione reductase (TGR), Q962Y6. purified TGR, DTNB reduction, TNB absorbance 405 nm; also: % is scaled to controls: 0 for no effect and ±100 for the full control effect; nearly all actives have a fitted effect of over 60% in size
#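 First, TGR (20 nM dispensed) and NADPH were mixed with compound. Second, a 15 min room-temperature incubation followed. Third, further NADPH and then DTNB were added to start the reaction. Finally, TNB absorbance was monitored kinetically.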
# Pf growth 96h – Primary qHTS for delayed death inhibitors of the malarial parasite plastid, 96 hour incubation | P. falciparum luciferase reporter growth, 96 h | Potency, µM (titrated, usually from 28.7 µM), inactives show at the highest dose activity change, negative = inhibition, most hits filed as inhibitors | actives 6.9% (n = 320,000); also: % is scaled to controls: 0 for no effect and ±100 for the full control effect
#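 Plates of compound plus infected erythrocytes (2% hematocrit, 0.05% parasitemia final) incubate 96 hours, 37 C, 5% CO2. Detection reagent added; reduced luminescence from the parasites' luciferase reporter flags inhibition.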
# Pf growth 48h – Primary qHTS for delayed death inhibitors of the malarial parasite plastid, 48 hour incubation | actives 5.9% (n = 310,000) | Potency, µM (top dose mostly 28.7 µM), for inactives: at the highest dose activity change, negative = inhibition, usual class: inhibitors | P. falciparum luciferase growth in erythrocytes, 48 h; also: % is scaled to controls: 0 for no effect and ±100 for the full control effect
#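 Compounds are pin-transferred into medium, infected erythrocytes (2% hematocrit, 0.1% parasitemia final) are added, and plates sit one parasite generation at 37 C in 5% CO2. Detection reagent is then added and luminescence measured.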
# NS1 function inh – qHTS Assay for Inhibitors of Influenza NS1 Protein Function; actives 0.4% (n = 270,000); Potency, µM (titrated, usually from 46.1 µM), for the others: top-dose activity, positive = more growth; AID 2326, 2010; calls by dose curve; also: actives are rising curves; nearly all actives have a fitted effect of over 50% in size
#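 In this qHTS, NS1 from influenza A is expressed in budding yeast, where it slows growth. Cells are switched from glucose to 2% galactose medium (pH 6.0, -URA), treated with compound, and growth recovery is read at OD600.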
# AMA1-RON2 inh – qHTS for Inhibitors of AMA1-RON; Towards Development of Antimalarial Drug Lead: Primary Screen; AlphaScreen AMA1-biotinylated RON2 peptide binding; actives 0.2% (n = 360,000); Potency, µM (doses to about 58.2 µM), inactives show top-dose activity change, negative = inhibition, hits mostly inhibitors;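 also: 0% = vehicle wells and -100% = peptide control; nearly all actives have a fitted effect of over 45% in size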
#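 AMA1 (3D7) with his tag at 25 nM final met compounds first, then biotinylated RON2 peptide at 25 nM; detection used donor plus acceptor beads, 10 µg/mL apiece, read by AlphaScreen after 30 min at room temperature.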
# * marks the source's active call; other numbers are inactive results; i = inactive; ? = inconclusive; / = no result given; ! = a repeat was not active; [ ] = dose if it differs, or a comment. Unless noted, calls follow the shape of the dose curve; as a rule, active = well fitted curve in the direction sought with a large enough effect; inconclusive = small, poorly fitted or top-dose-only effect, or another doubt; inactive = no such curve, though single readings can be large; an effect the other way counts as inactive or inconclusive. Potency is read from the fitted curve at half-maximal effect.
SMILES,Sm TGR inh,Pf growth 96h,Pf growth 48h,NS1 function inh,AMA1-RON2 inh
Cc1ccc(CSc2nc3c(c(N(C)C)n2)CCCC3)cc1,-4%,?,13µM*,-55%,49%
COc1ccc(-c2cc(C(=O)Nc3cc(Br)ccc3O)no2)cc1,3%,-1%,10µM*,4%,-5%
CCOc1ccccc1C(=O)N1CCc2cc(OC)c(OC)cc2C1COc1ccc(OC)cc1 (stereo not given),-1%,/,/,/,/
COc1ccc(-c2cc(-n3c(C(F)(F)F)nc4ccccc43)n(CCC#N)n2)cc1,14%,/,13µM*,-1%,-21%
COC(=O)c1ccc2c(=O)n(CC3CCCO3)c(SCC(=O)Nc3ccccc3Cl)nc2c1 (stereo not given),2%,10µM*,/,11%,-18%
Cc1cc(NC(=O)CCC(=O)N(c2cccc(F)c2)C(C(=O)NC2CCCC2)c2ccccc2)no1 (stereo not given),3%,?,?,18%,3%
O=C1[C@@H]2[C@@H](CN3CN(c4ccccc4)N=C(c4ccccc4)[C@@]23c2ccccc2)C(=O)N1c1ccccc1,/,/,/,/,20%
CCCCn1c(-c2ccc(Cl)c(Cl)c2)nc2cc3[nH]c(=O)c(C(C)C)nc3cc21,0%,4.7µM*,?,?,30%
Cc1csc(NC(C)c2nc3cc(C(F)(F)F)ccc3n2CCCO)n1 (stereo not given),/,/,/,/,39%
COCCN1C(=S)NC(c2cccc(C(F)(F)F)c2)C(C(=O)N2CCOCC2)=C1C (stereo not given),/,-11%,-5%,3%,-2%
O=C(Nc1cc(=O)[nH]c2nc(-c3ccc(Cl)cc3)nn12)c1ccccc1,0%,0.33µM*,0.59µM*,-2%,1%
O=C(c1ccco1)N1CCCC(N2CCN(c3cccc(C(F)(F)F)c3)CC2)C1 (stereo not given),-19%,15%,10µM*,-11%,0%
CCN1CCN(c2cc(C)c3cc(NC(=O)c4ccc(OC)c(OC)c4)ccc3n2)CC1,0%,-9%,/,4%,-5%
Cc1ccccc1Nc1c(-c2ccccn2)nc2c(C)cccn12,-1%,?,?,-3%,5%
Cc1ccc(S(=O)(=O)N2CCN(C(=O)CSc3ncc(C(F)(F)F)cc3Cl)CC2)cc1,35µM*,?,?,29%,-2%
Fc1ccccc1CNc1nc(-c2cccnc2)nc2ccccc12,1%,5.2µM*,12µM*,-68%,5%
O=C(OCc1nnn(Cc2ccccc2)c1-c1c(COC(=O)c2ccccc2)nnn1Cc1ccccc1)c1ccccc1,4%,1.9µM*,3.3µM*,4%,-25%
COc1cc(C#Cc2c(-c3cncn3C)n(C)c3ccc(-c4cnc(OC)nc4)cc23)cc(OC)c1,?,2.6µM*,?,/,7%
COc1ccccc1N(C)S(=O)(=O)c1ccc(C(=O)NCC2CCCCC2)cc1,-7%,?,13µM*,/,1%
Cn1ccnc1SCCNC(=O)CCc1nnc(CCc2ccccc2)o1,11%,10µM*,13%,-2%,18%
O=C(Nc1nccs1)c1cccc(S(=O)(=O)N2CCCCC2)c1,5%,15µM*,-3%,-8%,32%
CCOC(=O)C1CCCN(C(=O)c2nn(-c3ccc(C)cc3)c(=O)c3c2c2ccccc2n3C)C1 (stereo not given),-1%,/,/,/,/
Cc1[nH]nc(-c2ccc(OCc3cnn(-c4ccccc4)c3)c(C)c2O)c1Oc1ccccc1,13%,?,?,2%,57%
COC(=O)CSc1nc2sc3c(c2c(=O)n1-c1ccc(OC)cc1)CCN(C)C3,4%,5.2µM*,6.6µM*,2%,-7%
Cc1ccc(OCCCC(=O)Nc2ccc(S(N)(=O)=O)cc2)cc1,-13%,15µM*,6%,/,-14%
SMILES,Sm TGR inh,Pf growth 96h,Pf growth 48h,NS1 function inh,AMA1-RON2 inh
C[C@H](NC(=O)c1nc[nH]c1C(=O)NC1CCN(C(=O)OC(C)(C)C)CC1)C(=O)OC(C)(C)C,-6%,?,-10%,1%,38%
Cc1cc(F)ccc1Oc1cc(NN2CCCCC2)c([N+](=O)[O-])cc1[N+](=O)[O-],0%,?,17%,1%,-4%
COc1ccccc1CN(Cc1ccco1)c1cnc(S(C)(=O)=O)nc1C(=O)Nc1ccccc1Cl,0%,/,/,/,/
NC(=O)Nc1ccc(C(=O)OCC(=O)NC2CCCCC2)cc1,-1%,25%,-19%,5%,-3%
O=C(NNC(=O)C1CC1c1ccccc1)c1ccccc1[N+](=O)[O-] (stereo not given),-8%,12µM*,47%,11%,47%
Cc1cc(O)c(NC(=O)c2ccc(Br)o2)cc1C,-11%,118%,12µM*,-10%,-25%
CC(=O)Nc1ccc(S(=O)(=O)N2CCC(NC(=O)C(Cc3ccc(C)cc3)NC(C)=O)CC2)cc1 (stereo not given),-9%,27%,-7%,6%,0%
COc1ccccc1Cn1c(=O)c2ccccc2n2c(SCc3csc(C)n3)nnc12,-13%,5.2µM*,?,-1%,0%
OCCN1CCN(C(c2cccs2)c2ccc3cccnc3c2O)CC1 (stereo not given),0.32µM*,0%,2.1µM*,-148%,/
CCOC(=O)NC(C(Cl)(Cl)Cl)S(=O)(=O)c1ccccc1 (stereo not given),25µM*,-3%,-22%,1%,8%
Cc1ccc(NC(=O)CCn2cccn2)cc1Cl,0%,/,/,/,/
CC1=NN(c2ccccc2)C(=O)/C1=C\c1ccc(Oc2ccc([N+](=O)[O-])cc2[N+](=O)[O-])cc1,13µM*,24%,0%,11%,-8%
CCCCCCn1c(N2CCN(c3ccccc3)CC2)nc2c1c(=O)[nH]c(=O)n2C,7%,15µM*,8.3µM*,-53%,40%
CCCNS(=O)(=O)c1ccc(CCC(=O)Nc2cc(Cl)ccc2Oc2ccccc2)cc1,1%,-4%,13µM*,4%,3%
CCOc1ccc(Cc2nnc(SCC(=O)Nc3ccc(C(C)=O)cc3)[nH]c2=O)cc1,-8%,2%,?,/,11%
O=C(CN1C(=O)CSc2ccc(S(=O)(=O)N3CCCCC3)cc21)NCc1cccnc1,-3%,2.3µM*,?,14%,-1%
CC(=O)c1ccc(S(=O)(=O)N(CCCO)Cc2cc3cc(C)ccc3[nH]c2=O)cc1,4%,?,0%,-5%,-9%
Cc1ccc2nc(N3C(=O)C(O)=C(C(=O)c4ccco4)C3c3ccc(O)cc3)sc2c1 (stereo not given),-30%,?,-8%,?,/
O=C(NC(=S)Nc1ccc([N+](=O)[O-])cc1)c1ccco1,/,/,/,/,21%
CN1C=CC=C/C1=C1\SC(=S)N(N)C1=O,-1%,19%,5%,-4%,-4%
CC(OC(=O)c1ccncc1)C(=O)Nc1ccc([N+](=O)[O-])cc1Cl (stereo not given),-1%,97%,37%,/,-2%
COc1c(O)c(=O)n2c3ccccc3c3ccnc1c32,4µM*,?,10µM*,/,1%
CN(C)c1ccc(NC(=O)Cn2nnc3sc4c(c3c2=O)CCC(C(C)(C)C)C4)cc1 (stereo not given),-8%,/,/,/,/
Cc1ccc(-c2c(C)sc3ncn(CC(=O)N4CCOCC4)c(=O)c23)cc1C,-1%,-3%,?,1%,4%
CN(Cc1ccco1)S(=O)(=O)c1nnc(NC(=O)c2ccccc2Cl)s1,11µM*!,1%,5%,8%,4%
Cc1ccc(S(=O)(=O)N2C[C@@H](C)[C@]3(C2)[C@H](O)[C@H](OC(=O)Nc2cccs2)C[C@H]2C(=O)N(c4ccccc4)C(=O)[C@H]23)cc1,/,/,/,/,-14%
